Reference: PubChem BioAssay (NCI)
The panel holds about 83,000 compounds, 20% with a hit somewhere; the sample as a whole holds those more often.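 Values shown are percent growth following 48 h exposure of cells in 96-well plates to a single concentration of compound; below 10 was considered active.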 Unmarked numbers belong to inactive results. Calls of active or inactive are those of the source.

system: MDA-MB-468 breast; assay: NCI-60 one-dose screen, 48 h (100 = growth as untreated, 0 = no growth, -100 = all killed); settings: 10 µM unless noted

| Structure (SMILES) | growth |
| --- | --- |
| CCOC(=O)CC(S(=O)(=O)c1ccccc1)S(=O)(=O)c1ccccc1 | 23.2% |
| C=C(c1ccc(C(=O)O)c(F)c1)c1cc2c(cc1C)C(C)(C)C=CC2(C)C | 93.8% |
| Cc1cc(N2CCN(c3ccnc4cc(Cl)ccc34)CC2)nc(NC2CCCCC2)n1 | -5.23% (active) |
| O=C(/C=C/c1cccc(Cl)c1)c1cccc(OCCCCOc2cccc(C(=O)/C=C/c3cccc(Cl)c3)c2)c1 | 99.2% |
| CC1=CCC(OC(=O)C(C)(C)CCC(O)(C(=O)OC2(C(C)C)CCC3(C)OC3C2)C(C)C)(C(C)C)CC1 (stereo unspecified) | -64.4% (active) |
| CCOC(=O)c1cc(C(=O)c2cc(OC)c(OC)c(OC)c2)n2ncccc12 | -11.5% (active) |
| O=C(CSc1nnc(-c2cccnc2SCc2ccccc2)o1)Nc1nc(Cl)cc(Cl)n1 | 98.8% |
| CCc1c2cc(Cl)ccc2n2cc(Cc3ccccc3)[nH]c(=O)c12 | 115% |
| CC(C)(C)OC(=O)CN1CCc2c(sc3ncnc(N4CCN(c5ccc(F)cc5)CC4)c23)C1 | 92.3% |
| O=S(=O)(NCCNc1nccc(-c2c(-c3cccc(F)c3)nc3sccn23)n1)c1ccccc1 | 43.6% |
| CCOP(=O)(O)OP(=O)(O)OCC | 107% |
| CCN(CC)c1ccc(/C=C/C(=O)c2cccc(NS(C)(=O)=O)c2)cc1 | 35.4% |
| CC[C@]12C=CCN3CC[C@]4(C(=C(C(=O)OC)C1)Nc1cc5c(cc14)[C@@H]1[C@H](O5)[C@@H](O)[C@@]4(CC)CC(C(=O)OC)=C5Nc6cc(OC)ccc6[C@@]56CCN1[C@@H]46)[C@@H]32 | -36.8% (active) |
| O=C1C=CC(=O)N1Cc1ccco1 | 65.4% |
| COc1cccc(C2C(C#N)=C(N)Oc3cc4c(cc32)OCO4)c1 (stereo unspecified) | 2.26% (active) |
| CCOC(=O)NNc1cccc(Cl)c1 | 98.2% |
| COc1ccc(C(=O)n2nc(CC(=O)NCc3ccccc3)nc2N)cc1 | 105% |
| COc1ccc(/C=C/C(=O)c2cccc(OCCCCOc3cccc(C(=O)/C=C/c4ccc(OC)c(OC)c4)c3)c2)cc1OC | 23.1% |

| Structure (SMILES) | growth |
| --- | --- |
| CCc1ccc(NC(=O)N[C@@H](Cc2cc(F)cc(F)c2)C(=O)N[C@@H]2C(=O)N3C[C@H](O)C[C@H]3C(=O)N3CCOC[C@H]3C(=O)N[C@@H](C)C(=O)N3C[C@H](C)C[C@H]3C(=O)O[C@H]2C)cc1 | 14.8% |
| CCCCOc1nc2ccc(C)cc2cc1/C=C/C(=O)/C=C(O)/C=C/c1cc2cc(C)ccc2nc1OCCCC | 104% |
| CN(C)c1ccc(N=Nc2cccc3ccccc23)cc1 | -26.6% (active) |
| Cc1ccc2c(C3C(C#N)=C(N)Oc4cc5ccccc5cc43)cc(=O)oc2c1 (stereo unspecified) | 30.3% |
| O=[N+]([O-])c1cc[n+]([O-])cc1 | 98.1% |
| COc1cc(-c2nn(-c3ccc(NC(=O)Nc4cc(C(F)(F)F)cc(C(F)(F)F)c4)cc3)cc2-c2ccncc2)ccc1Cl | -15.2% (active) |
| O=c1oc2c(cnc3ccccc32)cc1-c1cccs1 | 107% |
| S=C(Nc1ccc(Cl)cc1)Nc1ccc(Cl)cc1 (tested in a mixture with another compound) | -16.6% (active) |
| COc1ccccc1CNCCCN1C(=O)c2ccc3c4c(ccc(c24)C1=O)C(=O)N(CCCNCCCCNCCCN)C3=O | -84.5% (active) |
| O=C1COCCN1c1ccc(Nc2nc(Cl)nc(N3CCOCC3)n2)cc1 | 87.2% |
| CCCCC1COc2cccc3c(SCC(=O)N(C)c4cccc5ccccc45)cc[n+]1c23 (stereo unspecified) | 92.2% |
| Nc1nc2cc(O)ccc2n2cc3c(F)cccc3c12 | 18.6% |
| COc1cc(C(=O)/C=C/c2cccnc2Nc2ccc(Cl)cc2)cc(OC)c1OC | -80.1% (active) |
| Cc1cc(Br)c(N)c(Br)c1 | 98.3% |
| CC(C)(C)c1ccc(C(=O)Nc2sc3c(c2C(N)=O)CC/C(=N\O)C3)cc1 | 2.17% (active) |
| O=c1c2cnn(-c3ccccc3)c2n2c(CN3CCOCC3)nnc2n1-c1ccccc1 | 116% |
| COc1cccc(Cn2c(-c3nonc3NC(C)=O)nc3ccccc32)c1 | -7.42% (active) |
| CNC(=O)c1cc(N2CCc3cc(NC(=O)Nc4ccc(N5CCN(C)CC5)c(C(F)(F)F)c4)ccc32)ccn1 | 77.9% |
